# High-throughput results from PubChem.
# IDE cell activ – IDE (human) activation, cell-based; activation, % at 5.96 µM; 340,000 tested, 0.073% active; AID 493087; P14735; HEK cells, FAbeta-B cleavage, fluorescence polarization; 0% vehicle, 100% cell-free pure enzyme wells;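 active means activation above the mean of all tested compounds plus 3 SD, set per screening campaign, cut at about 17% in these data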
# Target sequence (P14735 whole entry, looked up): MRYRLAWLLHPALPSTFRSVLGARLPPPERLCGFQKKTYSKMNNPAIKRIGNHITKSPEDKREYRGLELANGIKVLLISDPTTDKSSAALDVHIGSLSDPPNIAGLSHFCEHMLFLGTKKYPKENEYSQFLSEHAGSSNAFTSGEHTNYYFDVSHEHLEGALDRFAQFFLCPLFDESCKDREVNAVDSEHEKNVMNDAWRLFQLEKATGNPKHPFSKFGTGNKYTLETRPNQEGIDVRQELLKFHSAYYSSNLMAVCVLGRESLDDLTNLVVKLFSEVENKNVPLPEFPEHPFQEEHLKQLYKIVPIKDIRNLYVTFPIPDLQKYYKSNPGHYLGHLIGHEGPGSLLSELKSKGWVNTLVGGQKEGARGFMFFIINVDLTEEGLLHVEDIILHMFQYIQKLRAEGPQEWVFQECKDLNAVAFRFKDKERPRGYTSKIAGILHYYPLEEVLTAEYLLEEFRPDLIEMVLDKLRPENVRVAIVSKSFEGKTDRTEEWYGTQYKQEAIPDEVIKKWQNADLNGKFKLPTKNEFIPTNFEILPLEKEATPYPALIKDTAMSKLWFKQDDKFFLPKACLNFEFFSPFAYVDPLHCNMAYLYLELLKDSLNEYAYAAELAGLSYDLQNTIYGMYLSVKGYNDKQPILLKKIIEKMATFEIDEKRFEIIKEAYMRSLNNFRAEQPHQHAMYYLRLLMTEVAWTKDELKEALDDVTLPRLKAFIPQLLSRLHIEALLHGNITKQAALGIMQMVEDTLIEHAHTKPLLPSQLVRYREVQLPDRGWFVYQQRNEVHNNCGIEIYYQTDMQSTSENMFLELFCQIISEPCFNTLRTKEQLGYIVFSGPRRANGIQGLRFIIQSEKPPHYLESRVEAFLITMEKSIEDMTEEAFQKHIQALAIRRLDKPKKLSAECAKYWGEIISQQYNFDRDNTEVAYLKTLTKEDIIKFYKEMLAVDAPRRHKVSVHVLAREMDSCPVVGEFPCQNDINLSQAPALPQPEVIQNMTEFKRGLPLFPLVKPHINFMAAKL
# cardiac RTF act – cardiac RTF calcium sensitization | P19429+P45379 | IANBD-labeled TnC RTF fluorescence at EC20 calcium; 0% EC20 calcium, 100% full calcium | 340,000 tested, 0.24% active | AID 493008 | activation, % at 7.2 µM;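 active means activation above the mean over all tested compounds plus 3 SD, cut at about 30% in these data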;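 further: rise in fluorescence read as greater calcium sensitivity of cardiac thin filaments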
# IDE cell inh – inhibitors of human insulin-degrading enzyme in cells | P14735 | HEK cells, FAbetaB cleavage, fluorescence polarization | inhibition, % at 5.59 µM | 320,000 tested, 0.41% active;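 active means percent inhibition above the average of all tested compounds plus 3 SD, set per screening campaign, cut at about 16% in these data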;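 further: IDE supplied by intact live HEK cells; FP after avidin binding of uncleaved biotin substrate so inhibition keeps polarization high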
# CRFBP-R2 block – blocks CRF-induced signaling of the CRF-BP/CRF-R2 complex; 350,000 tested, 0.59% active; HEK293 CRF-R2/CRF-BP, CRF-induced calcium fluorescence; inhibition, % at 11.8 µM;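 active means inhibition of the ligand-induced calcium signal above about 50% at the single tested concentration, limit read from the data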
# Cardiac RTF inh – cardiac RTF calcium desensitization; inhibition, % at 7.15 µM; 340,000 tested, 0.12% active; IANBD-labeled cardiac RTF, Ca2+ fluorescence; AID 493244; P19429+P45379;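 active means inhibition above the mean inhibition of all tested compounds plus 3 SD, cut at about 17% in these data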;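 further: assay run at fixed EC70 calcium of 1.6 mM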
# CRFR2-BP ag – agonists of human CRF-binding protein/CRF-R2 receptor complex; HEK293 CRF-R2/CRF-BP, calcium dye fluorescence (FLIPR); percent of saturating CRF peptide response; activation, % at 13.2 µM; 350,000 tested, 0.46% active;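 active means activation of at least 50%, plus an integration ratio under a set limit after plate pattern correction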
# IDE cell inh cf – confirmation of human insulin-degrading enzyme inhibitors in cells; shares compounds with IDE cell inh; HEK cells, FAbetaB cleavage, fluorescence polarization; inhibition, % at 5.59 µM; 1,200 tested, 51% active; AID 435028;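 active means mean inhibition across triplicate wells above the cutoff set by the earlier primary insulin-degrading enzyme screen, cut at about 16% in these data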
# HEK293 tox – HEK cell cytotoxicity, counter-screen for IDE inhibitors. 1,200 tested, 28% active. HEK293 cytotoxicity, ATP luminescence. AID 449730. shares compounds with IDE cell inh. inhibition, % at 5.59 µM; in the data active means inhibition above about 22%
# Numbers stand for hits; i = inactive; nt = no result shown. Compounds with a hit are over-represented: about 1.5% of the library has one in this group of screens.
SMILES,IDE cell activ,cardiac RTF act,IDE cell inh,CRFBP-R2 block,Cardiac RTF inh,CRFR2-BP ag,IDE cell inh cf,HEK293 tox
CC(=O)c1ccc(S(=O)(=O)Nc2ccc(C(=O)NCC(c3cccs3)N3CCOCC3)cc2)cc1 (stereo unspecified),i,i,i,i,i,i,nt,nt
O=C(Cc1ccccc1)Nn1c(O)c(/C=C2\C=Nc3ccccc32)sc1=S,i,58,62,i,i,67,43,i
CC(=O)NC(c1cccs1)c1cc([N+](=O)[O-])c2cccnc2c1O (stereo unspecified),i,i,27,i,i,i,i,27
CC1CC(C#N)N(N(C)C)C1=C(C#N)C#N (stereo unspecified),i,i,i,i,i,i,nt,nt
O=C(COC(=O)c1ccccc1[N+](=O)[O-])NCCCc1ccccc1,i,i,i,i,i,i,nt,nt
CN(C)S(=O)(=O)c1cccc(NC(=O)CCc2nc3sc4c(c3c(=O)[nH]2)CCCC4)c1,i,i,22,i,i,i,i,25
Clc1ccc2[nH]c3c(NCC4CCCO4)ncnc3c2c1 (stereo unspecified),nt,nt,38,nt,nt,nt,17,34
CC(C)Nc1nc(-c2ccncc2)nc(-c2ccccc2)c1C#N,i,i,i,i,i,i,nt,nt
O=C(O)c1ccc(N/N=C/c2ccc(-c3cccc(Cl)c3)o2)cc1,i,i,i,i,i,i,nt,nt
CCCCNC(=O)N1CCN(c2ccnc3cc(Cl)ccc23)CC1,i,i,19,i,i,i,i,i
O=C(NCCCN1CCOCC1)C(=O)N/N=C/c1cccc2ccccc12,i,i,16,i,i,i,i,i
Cc1ccc(Cn2nnc3c(=O)[nH]c(C4CCN(S(=O)(=O)c5ccccc5)CC4)nc32)cc1,i,i,i,i,i,i,nt,nt
Cc1csc2ncnc(NNC(=O)c3ccc(Cl)cc3)c12,i,i,17,i,i,i,i,34
O=C(O)c1ccc(N/N=C/C=C/c2ccc([N+](=O)[O-])o2)cc1,i,i,50,i,i,i,73,i
Cc1ccc(C)c(NC(=O)C(=O)NCCCN2CCOCC2)c1,i,i,i,i,i,i,nt,nt
COc1ccc(S(=O)(=O)/N=C2/C=CC(=O)C(C)=C2C)cc1,i,i,i,i,i,i,nt,nt
CN(C)C(=O)COc1ccc2c3c(c(=O)oc2c1)CCCC3,i,i,i,i,i,i,nt,nt
CN1C(=O)CSc2ccc(NC(=O)NCCC3=CCCCC3)cc21,i,i,17,i,i,i,i,i
COc1ccc([C@@H]2C[C@H]3CN(c4ccccc4)C(=O)[C@]34CCCN24)c(OC)c1OC,i,i,22,i,i,i,i,i
CCN(CC)CC(=O)Nc1c(C#N)cnn1-c1ccccc1,nt,nt,i,i,nt,i,nt,nt
Cc1ccc2nc(/C(C#N)=C\c3ccc(N4CCOCC4)o3)[nH]c2c1,i,152,48,i,i,i,26,27
CN(C)c1ccc(/C=C2/SC(=O)N(CCN=C3NS(=O)(=O)c4ccccc43)C2=O)cc1,i,i,i,i,i,i,nt,nt
CCC[N+](CC#CCO)(CC#Cc1ccccc1)CCC,i,i,i,i,i,i,nt,nt
CN1C(=O)C(CC#N)(C2(CC#N)C(=O)N(C)c3ccccc32)c2ccccc21 (stereo unspecified),i,i,nt,i,i,i,nt,nt
O=C(Nc1nnc(-c2ccc(F)cc2)o1)c1cccc([N+](=O)[O-])c1,i,i,i,i,i,i,nt,nt
Clc1ccc2[nH]c3c(NCCN4CCOCC4)ncnc3c2c1,i,i,19,i,i,i,i,i
Cc1ccc(NC(=O)CN2CCN(C(=O)c3ccco3)CC2)cc1,i,i,i,i,i,i,nt,nt
O=C1C=CC(=O)N1CCCCCCN1C(=O)C=CC1=O,nt,nt,19,i,nt,i,i,124
Cc1ccccc1OCc1nnc(SCC(=O)Nc2ccc3nc(SCC(=O)Nc4ccccc4)sc3c2)n1C,i,i,i,i,i,i,nt,nt
